Compounds with a hit are over-represented: about 19% of the library has one in this group of screens.
CHX counter: counter-screen for Shiga toxin inhibitors: cycloheximide protein synthesis inhibition; cell reporter, cycloheximide protein synthesis inhibition counterscreen; max response, %; 300,000 tested, 12% active; in the data active means max response mostly above about 13%, no sharp cut-off; inactive means mostly below about 14%; further: read at 38.3 µM for the half of the compounds with a filed dose
Marburg entry inh: blocks Marburg virus binding to or entry into cells | Marburg virus pseudotyped entry inhibition, cell reporter | Potency, µM (titrated, usually from 37.8 µM), most hits filed as inhibitors | 300,000 tested, 1.8% active | AID 540276; calls by dose curve; tested in HEK293 cells
Pf growth 96h: P. falciparum growth inhibition at 96 hours. P. falciparum luciferase reporter growth, 96 h. Potency, µM (highest dose often 28.7 µM), hits mostly inhibitors. 320,000 tested, 6.9% active
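Cell-based qHTS: luciferase-tagged P. falciparum in erythrocytes (2% hematocrit, 0.05% parasitemia final) incubated with compounds for 96 hours, 37 C, 5% CO2; luciferase detection reagent then added and luminescence measured.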
Lassa entry inh: Lassa virus entry inhibition; Potency, µM (doses to about 37.9 µM), usual class: inhibitors; Lassa virus pseudotype entry inhibition, cell reporter; 300,000 tested, 1.2% active; calls by dose curve; tested in HEK293 cells; further: nearly all actives have a fitted effect of over 50% in size
Shiga toxin inh: Shiga toxin inhibition; Vero cells, Shiga toxin protein synthesis inhibition reporter; inhibition, % at 38.7 µM; 290,000 tested, 9.2% active; AID 2315; in the data active means inhibition mostly above about 28%, no sharp cut-off; inactive means mostly below about 43%
Pf growth 48h: P. falciparum growth inhibition at 48 hours (one generation); P. falciparum luciferase growth in erythrocytes, 48 h; Potency, µM (doses to about 28.7 µM), actives largely listed as inhibitors; 310,000 tested, 5.9% active
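Growth was read as firefly luciferase luminescence after a 48 h, 37 C, 5% CO2 exposure of compounds to reporter-bearing P. falciparum cultures (0.1% parasitemia, 2% hematocrit final) in Albumax-supplemented RPMI 1640.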
A number is an active result; – = inactive; ? = inconclusive; · = not tested or not shown; [ ] = dose if it differs, or a comment. Unless noted, the call rests on the fitted dose curve; in most records, active means well fitted inhibition curve with a large enough effect; inconclusive means small, poorly fitted or top-dose-only effect, or another doubt; inactive means no such curve, though single readings can be large or run the other way.

SMILES | CHX counter | Marburg entry inh | Pf growth 96h | Lassa entry inh | Shiga toxin inh | Pf growth 48h
Cc1cccc(/N=C/c2c(O)[nH]c3ccccc23)n1 | 46 | – | ? | – | 92 | –
COc1ccc(N=C(N)N=C(N)N)c(OC)c1 | – | – | – | – | – | –
CC(=O)NNC(=S)NC(=O)c1ccccc1 | – | – | – | – | – | ?
CCOC(=O)/C=C/C(=O)Nc1ccc(S(=O)(=O)N2CCc3ccccc32)cc1 | – | · | ? | · | – | ?
Cc1ccc(/C=N/NC(=O)c2cccnc2)s1 | 18.4 | – | ? | – | 58.4 | –
O=C(NC1CC1)c1ccc(N2CCCCC2)c([N+](=O)[O-])c1 | 16.5 | ? | 2.62µM | ? | 78.8 | 8.28µM
Nc1ccc(NC(=O)c2ccccc2)c2c1C(=O)c1ccccc1C2=O | – | – | ? | – | – | –
Cc1ccc(NS(=O)(=O)c2cccc(C(=O)N3CCN(c4ncccn4)CC3)c2)cc1 | · | – | ? | – | · | ?
CCn1cc(CNC(=O)c2ccc(Cl)c([N+](=O)[O-])c2)c(C)n1 | – | – | 15µM | – | – | –
COc1ccc(C(C(=O)NC(C)(C)C)N(CCc2ccccc2)C(=O)CCC(=O)Nc2cc(C)on2)cc1 (stereo unspecified) | 22 | 8.9µM | – | – | 31 | 12µM
COc1ccc(N2CC(C(=O)N(C)CC(=O)Nc3ccc(Cl)c(C(F)(F)F)c3)CC2=O)c(OC)c1 (stereo unspecified) | · | ? | 13.1µM | – | · | ?
C(=N\Nc1ccccc1)/c1nc2ccccc2s1 | 64 | · | – | · | 135 | –
CCOc1ccc(C(=O)N2CCN=C2SC)cc1OCC | – | – | – | – | – | ?
CC(=O)c1cccc(NC(=O)CN2C(=S)NC(C)(C)CC2C)c1 (stereo unspecified) | – | – | – | – | – | –
COCCCNCCCCOc1ccccc1-c1ccccc1 | – | ? | – | ? | – | ?
CC1=C2C(=O)C3C(CC=C4CC(O)CCC43C)C2CCC12OC1CC(C)CNC1C2C (stereo unspecified) | – | ? | ? | – | – | 13.1µM
CC1CN(S(=O)(=O)c2cccc(C(=O)Nc3ccc(S(=O)(=O)Nc4ncccn4)cc3)c2)CC(C)O1 (stereo unspecified) | – | – | – | – | – | ?
O=C1CC(c2ccsc2)c2cc3c(cc2N1)OCCO3 (stereo unspecified) | – | · | 12µM | · | – | ?
CCCOc1ccc(C(=O)Nc2sc3c(c2C(=O)OCC)CCCCC3)cc1 | · | · | · | – | · | ·
Cc1cccc(/N=C/c2sc3ccccc3c2O)n1 | 44 | · | ? | · | 39 | –
Cc1c(NS(=O)(=O)c2cc(C(=O)NCc3cccnc3)cc(Cl)c2Cl)c(=O)n(-c2ccccc2)n1C | · | – | ? | – | · | 12µM
Cc1nc(NC(=O)c2ccc(F)cc2)sc1C(=O)Nc1ccc2c(c1)CCC2 | – | – | – | – | – | –
Cn1c(SCC(=O)N/N=C/c2ccc([N+](=O)[O-])s2)nnc1-c1ccccc1 | – | ? | ? | ? | – | 6.57µM
CCC(=O)NC1(C(F)(F)F)C(=O)Nc2c1c(=O)n(C)c(=O)n2C (stereo unspecified) | – | – | – | – | – | –
CC(=O)Nc1cccc(-c2csc(Nc3ccccn3)n2)c1 | 45 | ? | – | ? | 90 | –
SMILES | CHX counter | Marburg entry inh | Pf growth 96h | Lassa entry inh | Shiga toxin inh | Pf growth 48h
O=C(OCc1ccccc1Cl)c1cccnc1Cl | – | – | · | – | – | –
O=C(NCCc1ccccc1)c1ccccc1[N+](=O)[O-] | 22 | · | ? | · | 44 | –
CN(C)C(CNc1ncnc2sccc12)c1ccccc1 (stereo unspecified) | – | ? | ? | – | – | –
CC(C)SCCCCOc1ccc2ccccc2c1 | 39.0 | – | ? | ? | – | –
CCN(c1ccccc1)S(=O)(=O)c1ccc(C(=O)Nc2ncccc2C)cc1 | · | – | – | – | · | ?
O=C(CN1CCOCC1)N/N=C/c1ccc(-c2ccc(C(=O)O)cc2)o1 | – | – | – | – | – | –
COc1ccc(-c2nc3ccccc3nc2-c2ccc(OC)cc2)cc1 | – | · | – | · | – | ?
Cc1ccc(C)c(Cn2c3ccccc3c3cnn(CC(=O)NCc4ccccc4)c(=O)c32)c1 | · | – | · | – | · | ·
Cc1cccn2cc(CSc3ccccc3N)nc12 | 31 | – | – | – | – | ·
CC(C)[C@H](NC(=O)N1c2ccccc2NC(=O)[C@@H]1C(C)C)C(=O)N[C@@H](Cc1ccccc1)C(=O)O | – | · | ? | · | – | –
COc1ccc(-c2cc3cc(OC)c(OC)cc3cn2)cc1OC | · | – | · | – | · | ·
CCOC(=O)N1CCN(c2nc(-c3cccc(OC)c3)cc(C(F)(F)F)n2)CC1 | – | ? | – | ? | – | ?
Cc1cccc(N2CCN(C(=O)c3ccc4ncsc4c3)CC2)c1C | 30.0 | ? | · | – | 72.1 | –
COC(=O)Nc1ccc(S(=O)(=O)N2CCC(C(=O)N3CCCCC3C)CC2)cc1 (stereo unspecified) | – | ? | – | – | – | –
C[C@H]1C=C(C(=O)NC2CC2)O[C@@H](OCc2ccc(CO)cc2)C1 | 13 | · | – | · | – | –
O=C(NCCCN1CCOCC1)c1cc2c(s1)CCCC2 | – | ? | · | ? | – | –
O=C(CSc1nnc2n(C3CCCCC3)c(=O)c3ccccc3n12)OC1CCCCC1 | – | – | –[5.75 µM] | – | – | ·
N#Cc1c(-c2ccco2)ccn(Cc2cccc(F)c2)c1=O | – | – | ? | – | – | ?
O=C(CN1CCOCCOCCOCC1)Nc1ccccc1 | – | – | – | – | – | ·
O=C(Nc1ccc(C(=O)Nc2ccccc2Cl)cc1)c1cccnc1 | 19 | – | – | – | 29 | –
COCCN1C=C2C(=O)C(C)(OC(=O)CCC(=O)OC)C(=O)C(Br)=C2C=C1c1ccc(OC)cc1 (stereo unspecified) | · | – | · | · | · | ·
O=[N+]([O-])c1ccc(COc2ccc(CNc3ccccc3)cc2)cc1 | 36.1 | – | – | – | – | –
c1ccc(COc2ccc(OCCCNC3CCCC3)cc2)cc1 | 24.9 | ? | · | – | – | ?
COc1cc(C(=O)N2CCN(c3cccc(C)c3C)CC2)cc(OC)c1OC | – | · | 10.4µM | · | – | ?
COc1ccc(N=C2NC(=O)/C(=C/c3ccco3)S2)cc1 | 36 | · | 9.3µM | · | – | ?
SMILES | CHX counter | Marburg entry inh | Pf growth 96h | Lassa entry inh | Shiga toxin inh | Pf growth 48h
O=C(Nc1ccccc1Oc1cccnc1)C1CCCN(C/C=C/c2ccc(F)cc2)C1 (stereo unspecified) | – | ? | – | – | – | ?
O=C(Nc1ccc2ncccc2c1)Nc1ccc2ncccc2c1 | 18.7 | · | ? | · | 46.8 | ?
Cc1ccccc1-c1nc(CS(=O)CC(=O)NCc2ccccc2)c(C)o1 (stereo unspecified) | – | · | ? | · | – | ·
O=C(Nc1ccc(N2CCOCC2)cc1)c1c(F)cccc1Cl | – | – | – | – | – | –
COc1cc(C(=O)OCCCN2CCCN(CCCOC(=O)c3cc(OC)c(OC)c(OC)c3)CC2)cc(OC)c1OC | · | 5.2µM | – | ? | · | 9.5µM
CSc1ccc(CNc2cccc3ccccc23)cc1 | – | ? | – | ? | – | ·
O=C(C[n+]1cccc(C(=O)Nc2ccccc2)c1)c1ccc([N+](=O)[O-])cc1 | – | – | – | – | – | –
O=c1cc2c(nn1Cc1cccc([N+](=O)[O-])c1)-c1ccccc1CC2 | – | · | ? | · | – | –
COc1ccc(-c2cnc(OC(C)(C)C)nc2OC(C)(C)C)cc1OC | – | ? | · | ? | – | 10.4µM
CCN(CC)CCNC(=O)c1ccc(NC(=O)c2ccc3c(c2)CCC3)cc1 | – | · | 3.7µM | · | – | 5.2µM
COc1ccccc1N1CCN(C/C=C/c2ccc(N(C)C)cc2)CC1 | – | – | ? | · | – | ?
COc1ccccc1-n1nc(C)cc1N | – | – | – | – | – | –
CCn1nnc(NC(=O)c2ccc(-c3ccccc3[N+](=O)[O-])o2)n1 | 17 | – | – | – | – | –
O=C(Cn1c(=O)oc2ccccc21)Nc1ccccc1C(F)(F)F | – | – | ? | – | – | –[0.00184 µM]
